The sample as a whole holds a higher share of hits than the screen did.
AmpC no deterg – blocks E. coli AmpC beta-lactamase in detergent-free assay; AID 485341; Potency, µM (series often up to 57.1 µM), most hits filed as inhibitors; hit rate 0.52% among 330,000; P00811; AmpC nitrocefin hydrolysis, absorbance 480 nm, 0.0001% Triton; also: nearly all actives have a fitted effect of over 20% in size
Target sequence (P00811 whole entry, looked up): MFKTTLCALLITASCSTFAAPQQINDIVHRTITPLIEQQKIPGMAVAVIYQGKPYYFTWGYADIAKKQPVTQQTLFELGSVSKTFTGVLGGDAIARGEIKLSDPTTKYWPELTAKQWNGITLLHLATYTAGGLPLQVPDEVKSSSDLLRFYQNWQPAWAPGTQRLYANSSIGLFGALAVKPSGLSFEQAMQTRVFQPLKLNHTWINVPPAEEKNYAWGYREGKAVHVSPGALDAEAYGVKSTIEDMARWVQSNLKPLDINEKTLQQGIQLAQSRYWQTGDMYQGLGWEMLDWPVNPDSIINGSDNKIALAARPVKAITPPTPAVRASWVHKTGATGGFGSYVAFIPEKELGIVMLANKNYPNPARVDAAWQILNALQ
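AmpC (5.3 nM in the dispensed reagent) in 20 mM phosphate pH 7.0 with 0.01% (detergent screen) or 0.0001% Triton X-100 was preincubated with compounds for 15 min at room temperature. Nitrocefin was then added from an 800 uM solution, and hydrolysis was followed at 480 nm.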
SARS PLP yeast – SARS-CoV PLP inhibition in yeast; S. cerevisiae expressing SARS-CoV PLpro, growth rescue; Potency, µM (series often up to 32.9 µM), hits mostly activators; hit rate 0.19% among 330,000; AID 485353; calls by dose curve; also: nearly all actives have a fitted effect of over 55% in size
AMA1 RON2 block – inhibitors of Plasmodium falciparum AMA1-RON2 interaction; AlphaScreen AMA1-biotinylated RON2 peptide binding; Potency, µM (doses to about 58.2 µM), hits mostly inhibitors; hit rate 0.2% among 360,000; also: nearly all actives have a fitted effect of over 45% in size
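AMA1 (3D7) with his tag at 25 nM final met compounds first, then biotinylated RON2 peptide at 25 nM; detection used donor plus acceptor beads, 10 µg/mL apiece, read by AlphaScreen after 30 min at room temperature.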
AmpC detergent – AmpC beta-lactamase inhibition with detergent present. P00811. AmpC hydrolysis of nitrocefin, absorbance 480 nm, 0.01% Triton. Potency, µM (titrated, usually from 114 µM), most hits filed as inhibitors. hit rate 0.041% among 370,000. AID 485294; also: nearly all actives have a fitted effect of over 25% in size
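20 mM phosphate pH 7.0 + 0.01% (detergent screen) or 0.0001% Triton X-100; 5.3 nM AmpC reagent; cpd preinc 15 min RT; nitrocefin (800 uM stock) to start; A480 q20 s × 4 min; Activity was normalised to no-enzyme and no-compound control wells.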
Shiga toxin inh – inhibitors of Shiga toxin in Vero cells; inhibition, % at 38.7 µM; hit rate 9.2% among 290,000; Vero cells, Shiga toxin protein synthesis inhibition reporter; AID 2315; in the data active = inhibition mostly above about 28%, no sharp cut-off; inactive = mostly below about 43%
Cycloheximide cs – counter-screen for Shiga toxin inhibitors: cycloheximide protein synthesis inhibition; cell reporter, cycloheximide protein synthesis inhibition counterscreen; max response, %; hit rate 12% among 300,000; in the data active = max response mostly above about 13%, no sharp cut-off; inactive = mostly below about 14%; also: read at 38.3 µM for the half of the compounds with a filed dose
Numbers stand for hits; i = inactive; ? = inconclusive; nt = not tested or not shown; + = active, no number. Unless noted, calls follow the shape of the dose curve; as a rule, active = well fitted curve in the direction sought with a large enough effect; inconclusive = small, poorly fitted or top-dose-only effect, or another doubt; inactive = no such curve, though single readings can be large; an effect the other way counts as inactive or inconclusive.

SMILES | AmpC no deterg | SARS PLP yeast | AMA1 RON2 block | AmpC detergent | Shiga toxin inh | Cycloheximide cs
COc1cc(/C=N/NC(=S)N/N=C/c2cc(OC)c(OC)c(OC)c2)cc(OC)c1OC | i | i | i | i | 87 | 38
COc1ccccc1N1CCN(/N=C/c2cc(Br)ccc2F)CC1 | i | i | ? | i | i | 16
CCOc1ccc(CN2CCN(C(=O)c3cccc(F)c3)CC2)cc1 | i | i | i | i | i | i
Cc1ccc(NC(=O)c2ccc(CSc3nnc(C)s3)cc2)c(C)c1 | i | i | i | ? | 97 | 43
CC(C)c1ccc(C(=O)Nc2cccc3cccnc23)cc1 | nt | nt | nt | i | nt | nt
COc1ccc(C2CC2/C(C)=N/OC(=O)c2ccc(F)cc2)cc1 (stereo not drawn) | i | i | i | i | i | i
O=C(O)C1CC=CCC1C(=O)N1CC=C(c2ccccc2)CC1 (stereo not drawn) | i | i | i | i | 44 | 29
COc1cccc(-c2nnc(-c3ccco3)o2)c1 | i | i | i | i | + | 59.8
O=C1CN(CC(=O)N2CCCCC2)c2ccccc2O1 | i | i | i | i | i | 24
CNC(=O)c1c(Br)cnn1-c1ccc(C)cc1 | i | i | i | i | 42 | 35
O=C(CN1C(=O)C2CC=CCC2C1=O)Nc1nc2ccccc2s1 (stereo not drawn) | i | i | i | i | 52 | 28
CC(=O)c1cc(C#N)c(SCC(=O)OC(C)C)nc1C | i | i | i | i | 26 | 18
O=c1[nH]c(/C=C/c2ccc(Br)cc2)nc2c1cnn2-c1ccccc1 | i | i | nt | i | i | i
c1ccc2c(c1)CCCC2NC1=NCCC1 (stereo not drawn) | i | i | i | ? | i | i
CC(C)(C)c1ccc(N2C(=O)Cc3c2nc(N)c(C#N)c3N)cc1 | i | i | i | i | i | 35
CC(C)C(C(=O)O)N1C(=O)/C(=C/c2ccc(Br)cc2)SC1=S (stereo not drawn) | nt | nt | nt | nt | 21 | 27
COc1ccc2[nH]c3c(=O)n(CCc4ccccc4)cnc3c2c1 | i | i | i | i | i | i
O=C1/C(=C\c2ccc(O)cc2)SC(=S)N1/N=C/c1ccc(O)cc1 | i | i | i | i | i | 12.4
Oc1ccccc1C1C=C(c2ccc3c(c2)OCO3)NC(c2ccc(F)c(Br)c2)N1 (stereo not drawn) | nt | nt | nt | nt | 99.7 | 36.1
Cc1ccccc1N1CC(C(=O)Nc2ccc(S(=O)(=O)NCC3CCCO3)cc2)CC1=O (stereo not drawn) | i | i | i | i | i | i
O=C(CCSc1ccccc1)NC1CCCCCC1 | i | i | i | i | 98 | 33
COc1ccc(NC(=O)c2cnc3sccn3c2=O)cc1 | i | i | i | i | 42.9 | 27.3
O=C(Nc1ccc2cn[nH]c2c1)c1ccccc1F | i | i | i | i | 40 | 60
COc1ccc2[nH]c3c(c2c1)CCN1C(=O)C(CC(=O)NCc2cccc(C(F)(F)F)c2)C[C@H](C(=O)N2CCCCC2)[C@@]31CCc1ccccc1 (stereo partly drawn) | i | i | i | nt | nt | nt
CC(Oc1ccc2c(-c3ccccc3)cc(=O)oc2c1)C(=O)NCCCN1CCOCC1 (stereo not drawn) | i | i | i | i | i | i
SMILES | AmpC no deterg | SARS PLP yeast | AMA1 RON2 block | AmpC detergent | Shiga toxin inh | Cycloheximide cs
COc1ccc(C(=O)Nn2c(SCc3cccc([N+](=O)[O-])c3)nc3ccccc3c2=O)cc1 | i | i | i | i | 114 | 61
O=C(Cn1c(CO)nc2ccccc21)NCCc1ccc(F)cc1 | i | i | i | i | i | i
CSc1ccccc1-c1nnc(-c2ccc(Cl)cc2Cl)o1 | i | i | i | i | i | i
Cc1ccccc1OCc1nc(-c2ccc(NC(=O)c3ccco3)cc2)no1 | i | i | i | ? | 52 | 35
COc1ccc(-n2c(N)cc(=O)nc2SCC(=O)N2CCN(c3ccccc3)CC2)cc1 | i | i | i | i | i | i
COc1cc(NC(=O)n2ncc3cc(Cl)ccc32)cc(OC)c1 | i | i | i | i | 60 | 43
Cc1cc(C(=O)Nc2cccc3ccccc23)oc1C | nt | nt | i | nt | nt | nt
CCn1cc(C2Nc3ccccc3C(=O)N2O)c(C)n1 (stereo not drawn) | ? | i | i | i | 44.0 | 12.1
Cc1ccc(C)c(NC(=S)NNC(=O)c2ccco2)c1 | i | i | i | i | i | i
O=C(CCC(=O)Nc1ccc(F)cc1)N/N=C/c1ccccc1O | i | i | i | i | 73 | 24
Cn1cc(C(=O)N/N=C/c2cccs2)c2ccccc21 | i | i | i | i | 67.5 | 39.1
CCn1c(C(=O)NCc2cccc(Br)c2)cc2oc3ccccc3c21 | nt | nt | nt | i | nt | nt
Cn1cnnc1SCC(=O)Nc1ccc2c(c1)CCC2 | i | i | i | i | 35 | 15
CCc1ccc(NC(=O)Cn2cnc3sc(C)c(S(=O)(=O)N4CCN(c5ccccc5OC)CC4)c3c2=O)cc1 | nt | nt | nt | i | nt | nt
CC1=C(C(=O)Nc2ccccc2C(=O)NC2CCC(C)CC2)SCCO1 (stereo not drawn) | i | i | i | i | i | 16
CC(NS(C)(=O)=O)C(c1cccs1)N1CCN(C)CC1 (stereo not drawn) | i | i | i | i | i | i
CCCCn1c(N)c(N(CCC(C)C)C(=O)CSc2nnc(Nc3ccccc3)s2)c(=O)[nH]c1=O | i | i | i | i | i | i
CC1CCCCC1NC(=O)Cc1ccc(S(=O)(=O)N2CCOCC2)s1 (stereo not drawn) | 35µM | i | i | ? | nt | nt
COc1cc(C=C2Cc3ccccc3C2=O)cc(OC)c1OC | nt | nt | i | nt | nt | nt
C=CCOC(=O)c1c(C)nc2cc3c(cc2c1C)OCO3 | i | i | i | i | 68.6 | 28.8
COc1ccc(N2C(=O)CSC2c2ccc3c(c2)OCO3)cc1 (stereo not drawn) | i | i | i | i | i | i
O=C(/C=C/c1ccco1)NCC1(c2ccccc2)CCCC1 | i | i | i | i | 48 | 105
O=C(COC(=O)CCOc1ccccc1)Nc1ccc(Cl)cn1 | ? | i | i | i | i | i
COc1cccc(N2CCN(c3ncnc4c3cnn4-c3ccc(C)cc3C)CC2)c1 | i | i | i | i | i | 17.1
O=C1CCCCN1CCC(=O)N1CCCC(Nc2ccc(F)c(F)c2)C1 (stereo not drawn) | i | ? | i | i | i | i
CCC(C)NC(=O)C1CCC(=O)N(c2cc(OC)c(OC)c(OC)c2)C1c1ccc(OC)cc1 (stereo not drawn) | i | i | i | ? | i | i
N=c1oc2ccccc2cc1C(=O)Nc1ccc(F)cc1 | i | i | i | i | 92.2 | 29.5
CN(C)S(=O)(=O)c1ccc(NC(=O)c2ccc3ncsc3c2)cc1 | i | i | i | i | 62.2 | i
CC1c2cc3c(cc2CCN1CC(=O)Nc1ccc(S(=O)(=O)N2CCCC2)cc1)OCCCO3 (stereo not drawn) | i | i | i | i | i | i
COc1ccc(CC(=O)NCc2nnc(SCC(=O)Nc3ccc(OC)cc3)n2C)cc1 | i | i | i | i | i | i
